The list is not random: actives were taken first. Their share in the collection is about 8%.
MCF10A rerep = induces DNA re-replication in MCF 10a normal breast cells | actives 2.9% (n = 350,000) | MCF 10A DNA re-replication, Hoechst nuclear intensity, 48 h | Potency, µM (doses to about 46.1 µM), inactives show top-dose activity, positive = re-replication, most hits filed as activators | AID 624296; also: % of control where 0% means no effect; nearly all actives have a fitted effect of over 50% in size
HT1080NT lethal = kills 2HG-producing HT-1080-NT fibrosarcoma cells. actives 1.6% (n = 360,000). HT-1080-NT fibrosarcoma viability, CellTiter-Glo ATP luminescence, 48 h. Potency, µM (doses to about 46.1 µM), inactives show at the highest dose activity, negative = less viability, hits mostly cytotoxic;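 also: NT is the 2HG producing partner of a matched IDH1 knockdown line; 0% = DMSO-treated cells and -100% = media-only wells without cells; nearly all actives have a fitted effect of over 55% in size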
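Compounds were tested in concentration-response format on HT-1080-NT cells for 48 hours at 37 degrees C. Cell viability came from CellTiter-Glo luminescence; curves were classified by r2, response magnitude and activity.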
KB-V1 MDR tox = KB-V1 MDR subline cytotoxicity; KB-V1 MDR cells viability, CellTiter-Glo, 72 h; Potency, µM (doses to about 46.1 µM), usual class: cytotoxic; actives 3.4% (n = 400,000); also: % is scaled to controls: 0 for no effect and ±100 for the full control effect; nearly all actives have a fitted effect of over 60% in size
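Luminescent ATP read-out (CellTiter-Glo, 10 min) measures survival of drug-selected KB-V1 MDR cells after 72 h, 37 degrees C compound exposure. Medium: phenol-red-free DMEM, 10% FBS. Values from fitted concentration-response curves.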
HT1080 IDH1KD tx = toxicity to HT-1080 IDH1 knockdown cells (counter line); AID 686971; HT-1080 IDH1 knockdown viability, ATP luminescence, 48 h; Potency, µM (titrated, usually from 46.1 µM), inactives show top-dose activity, negative = toxicity, most hits filed as cytotoxic; actives 2% (n = 360,000);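 also: 0% = DMSO wells and -100% = cell-free medium wells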
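In this qHTS, HT-1080 cells depleted of IDH1 are exposed for 48 h at 37 °C to compound titrations. Toxicity is scored from CellTiter-Glo luminescence, with DMSO as full viability and medium alone as none.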
KB-3-1 tox = KB-3-1 parental cell cytotoxicity | KB-3-1 viability, CellTiter-Glo ATP luminescence, 72 h | Potency, µM (titrated, usually from 46.1 µM), usual class: cytotoxic | actives 1.4% (n = 400,000) | AID 1347075; also: % is scaled to controls: 0 for no effect and ±100 for the full control effect; nearly all actives have a fitted effect of over 60% in size
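Cytotoxicity in the drug-sensitive parental line KB-3-1 was scored as loss of CellTiter-Glo luminescence following 72 h incubation with compound. Values come from curve fitting of normalized concentration-response data.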
SW480 rereplic = inducers of DNA re-replication in SW480 colon cancer cells | SW480 DNA re-replication, Hoechst DNA content imaging, 48 h | Potency, µM (series often up to 46.1 µM), inactives show at the top dose re-replication activation, hits mostly activators | actives 1.8% (n = 340,000); also: % of control where 0% means no effect; nearly all actives have a fitted effect of over 55% in size
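Per well, 250 cells were exposed to pinned compound for 48 hr. Nuclear DNA was visualised with Hoechst (40 min, 37 C) and total object intensity recorded by fluorescence scanning.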
An asterisk follows results filed as active; i = inactive; ? = inconclusive; / = not tested or not shown; [ ] = dose if it differs, or a comment. Calls follow the shape of the dose curve; as a rule, active = well fitted curve in the direction sought with a large enough effect; inconclusive = small, poorly fitted or top-dose-only effect, or another doubt; inactive = no such curve, though single readings can be large; an effect the other way counts as inactive or inconclusive. Potency is read from the fitted curve at half-maximal effect.

SMILES | MCF10A rerep | HT1080NT lethal | KB-V1 MDR tox | HT1080 IDH1KD tx | KB-3-1 tox | SW480 rereplic
CCCN1C(=O)/C(=N\OCC(=O)NC23CC4CC(CC(C4)C2)C3)c2ccccc21 | 30% | -5% | 16µM* | -1% | i | 4%
CCN1C(=O)C(CC(=O)Nc2ccc(F)cc2)N(CCc2ccc(OC)cc2)C1=S (stereo not given) | 1% | -7% | i | -25% | i | 5%
COc1cccc(C(=O)Nc2nnc(S(=O)(=O)N(C)Cc3ccccc3)s2)c1 | 3% | -15% | i | -14% | i | 12µM*
CCCNC(=O)c1cc2c(c(-c3cccc(-c4ccccc4F)c3)n1)[C@@H](CCO)N(C(=O)CC1CC1)C2 | / | ? | 23µM* | ? | ? | /
COc1ccc(CNC(=O)COC(=O)c2ccccc2OCC(=O)Nc2ccc(SC(F)F)cc2)cc1 | -10% | -1% | i | -6% | ? | 10µM*
O=C(Nc1nc(-c2ccccn2)cs1)c1ccc(-c2ccccc2F)o1 | 21µM* | ? | i | ? | ? | ?
Cc1nnc(SCC(=O)N2CCc3ccccc3C2)n1-c1ccccc1 | -5% | -3% | i | 1% | i | 1%
Cc1ccc(C(=O)c2cc([N+](=O)[O-])ccc2N2CCCCC2)cc1C | ? | 1.6µM* | 5.8µM* | 1.5µM* | 2.9µM* | 1.8µM*
O=C(Nc1nc(-c2ccc(Cl)s2)cs1)c1ccccc1 | ? | -4% | i | -19% | i | -2%[9.22 µM]
CCOC(=O)C1CCN(C(=O)Cn2c(-c3cccs3)cc3cc(Cl)ccc32)CC1 | / | / | i | / | i | /
COc1ccc(-c2cc3nc(-c4ccccc4)cc(N4CCN(C(C)=O)CC4)n3n2)cc1 | / | ? | i | 16µM* | i | /
CCOc1ccc(CNC(=O)C2Cc3cc(S(=O)(=O)N4CCCCCC4)ccc3N2C(C)=O)cc1 (stereo not given) | / | / | i | / | i | /
CCOC(=O)CC(NC(=O)Cn1nnc(-c2ccc(C(F)(F)F)cc2)n1)c1ccc(C)cc1 (stereo not given) | / | / | ? | / | i | /
COc1cc(/C=C2/CCC/C(=C\c3cc(O)c(OC)c(Cl)c3)C2=O)cc(Cl)c1O | 2.1µM* | ? | 8.2µM* | 21µM* | ? | 6.5µM*
Cn1c(CNC(=O)CSc2n[nH]c(-c3ccccc3Cl)n2)nc2ccccc21 | / | / | i | / | i | /
CC(=O)Nc1cccc(C(=O)/C=C/c2ccc(C)cc2)c1 | 21µM* | -5% | i | ? | ? | ?
CC1CCC(C(=O)NC(C(=O)NCc2cccnc2)C(C)C)CC1 (stereo not given) | 1% | 1% | 21µM* | 2% | i | -3%
CCOc1ccc(C(=O)NCC(c2cccs2)N(C)C)cc1OCC (stereo not given) | -10% | -5% | 23µM* | 5% | i | -3%
COc1cc2c(cc1/C=C/C(=O)O)OC(C)C2 (stereo not given) | 0% | 9% | i | 1% | i | -9%
COc1ccc(CC(N)c2csc(Nc3cc(Oc4ccccc4)ncn3)n2)cc1 (stereo not given) | / | -23% | i | ? | i | /
Cc1ccc(N=Nc2ccc(O)c(/C=N\NC(=O)c3ccc(N)cc3)c2)cc1C | 0% | 4µM* | i | 1.6µM* | i | 3.7µM*
O=C1NC[C@H](c2ccccc2)OC(=O)[C@H](Cc2ccc(F)cc2)CC/C=C/C[C@@H]1CC(=O)N(CCO)Cc1ccccc1 | ? | ? | i | / | i | 10%
Cc1ccc(N(Cc2cccs2)C(=O)c2ccc(Br)o2)cc1 | / | / | i | / | i | /
O=C1CC(c2ccc3c(c2)OCCO3)Oc2ccc([N+](=O)[O-])cc21 (stereo not given) | 16µM* | ? | ? | 0% | ? | -4%
COc1cc(NC(=O)c2ccccn2)cc(OC)c1OC | 8% | 14% | i | 6% | i | -69%
SMILES | MCF10A rerep | HT1080NT lethal | KB-V1 MDR tox | HT1080 IDH1KD tx | KB-3-1 tox | SW480 rereplic
CCN1C/C(=C/c2cccc([N+](=O)[O-])c2)C(=O)/C(=C/c2cccc([N+](=O)[O-])c2)C1 | 0.82µM* | 4.1µM* | ? | 3.3µM* | i | 3.7µM*
CCOC(=O)c1cc(-c2ccccc2)n(-c2cccc(C(=O)Nc3cccc(SC)c3)c2)c1C | / | / | i | / | i | /
Cc1noc(C)c1C(=O)N1CCN(C(=O)c2sc3cc(Cl)ccc3c2Cl)CC1 | -3% | -5% | 23µM* | -3% | i | 0%
COc1ccc(-c2[nH]c(-c3ccc(C)cc3)nc2SCC(=O)NCC2CCCO2)cc1 (stereo not given) | / | / | i | / | i | /
CCOC(=O)CNC(=O)c1sc2ncnc(N3CCc4ccccc4C3)c2c1C | ? | -11% | 15µM* | -21% | i | ?
CCN(Cc1ccccc1)c1ncnc2c1nnn2C | / | / | i | / | i | /
C[C@@H](NCCCc1cccc(C(F)(F)F)c1)c1cccc2ccccc12 | 21µM* | / | ? | / | ? | ?
COc1ccccc1CNC(=O)CCC1N=C2c3ccccc3N=C(SCc3ccc(C)cc3C)N2C1=O (stereo not given) | / | / | ? | / | i | /
CCC(C)NC(=O)CCC(=O)N1Cc2ccccc2Oc2ncccc21 (stereo not given) | / | / | ? | / | i | /
C=Cc1ccc(Cn2c(C)c(C(=O)NCc3ccc(C#N)cc3)sc2=O)cc1 | / | -13% | 18µM* | -27% | ? | /
COc1ccc(S(=O)(=O)Nc2cccc(N(C)S(C)(=O)=O)c2)cc1C | -8% | -3% | 15µM* | 8% | ? | -67%
CCN(CC)c1ccc(C=Nc2ccccc2C)c(O)c1 | 2% | 0% | ? | 0% | i | ?
CCOC(=O)c1ccc(NC(=O)c2ccccc2[N+](=O)[O-])cc1 | 12% | -1% | i | -8% | i | 18%
CCN(CCCNC(=O)C1CCC(=O)N1Cc1ccccc1Cl)c1cccc(C)c1 (stereo not given) | 3% | -4% | 6.5µM* | -3% | i | 3%
COCCNC(=O)c1cccc2c1-c1ccccc1C2=O | -2% | 18% | ? | 19% | i | -5%
CN(C)S(=O)(=O)c1cccc(COC(=O)c2cc([N+](=O)[O-])ccc2N2CCOCC2)c1 | ? | -28% | ? | ? | i | ?
O=C(COC(=O)CNC(=O)C1CCCCC1)NC1CC1 | / | / | i | / | ? | /

High-throughput results deposited in PubChem by National Center for Advancing Translational Sciences (NCATS).
